Test results from PubChem BioAssay (NCATS).
Inconclusive results are not listed. Where a call stands in place of a potency, no number is given. Calls of active or inactive are those of the source. Calls come from the whole dose curve; as a rule, active = well fitted curve in the direction sought with a large enough effect; inconclusive = small, poorly fitted or top-dose-only effect, or another doubt; inactive = no such curve, though single readings can be large or run the other way.

test: qHTS for differential inhibitors of proliferation of Plasmodium falciparum line HB3 (AID 1886); conditions: Potency: Plasmodium falciparum HB3 proliferation inhibition; series mostly up to 28.7 µM;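 note: parasites grown with compound for 72 h before SYBR Green readout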
Potency is the fitted concentration of half-maximal effect.

SMILES | Potency
CCCCNC(=O)NS(=O)(=O)c1ccc(C)cc1 | inactive
O=C1NCN(c2ccccc2)C12CCN(CCCC(c1ccc(F)cc1)c1ccc(F)cc1)CC2 | 7.08 µM (active)
NC(Cc1ccc(Cl)cc1)C(=O)O (centres undefined) | inactive
COCCOC(=O)C1=C(C)NC(C)=C(C(=O)OC(C)C)C1c1cccc([N+](=O)[O-])c1 (centres undefined) | 8.91 µM (active)
CCN(Cc1ccncc1)C(=O)C(CO)c1ccccc1 (centres undefined) | inactive
Fc1ccc(C(c2ccc(F)cc2)N2CCN(C/C=C/c3ccccc3)CC2)cc1 | 10 µM (active)
CC(=O)Oc1cc(C(C)C)c(OCCN(C)C)cc1C | inactive
CO[C@@]1(NC(=O)CSCC#N)C(=O)N2C(C(=O)O)=C(CSc3nnnn3C)CS[C@@H]21 | inactive
CC(=O)OCC1=C(C(=O)O)N2C(=O)[C@@H](NC(=O)Cc3cccs3)[C@H]2SC1 | inactive
CN(C)C(=O)Oc1ccc[n+](C)c1 | inactive
Cc1nnc(SCC2=C(C(=O)O)N3C(=O)[C@@H](NC(=O)Cn4cnnn4)[C@H]3SC2)s1 | inactive
CN(C)CC[C@@H](c1ccc(Br)cc1)c1ccccn1 | inactive
C[C@H](CS)C(=O)N1CCC[C@H]1C(=O)O | inactive
CCOC(=O)C1=C(C)NC(C)=C(C(=O)OC)C1c1cccc(Cl)c1Cl (centres undefined) | 12.6 µM (active)
Cc1ccc(S(=O)(=O)NC(=O)NN2CCCCCC2)cc1 | inactive
CNCCC(Oc1ccccc1OC)c1ccccc1 (centres undefined) | inactive
CC(C(=O)O)c1ccc(CC2CCCC2=O)cc1 (centres undefined) | inactive
OC(CCN1CCCCC1)(c1ccccc1)C1CCCCC1 (centres undefined) | 11.2 µM (active)
c1ccc2c(c1)CCCC2C1=NCCN1 (centres undefined) | inactive
OCCN1CCN(CC/C=C2/c3ccccc3Sc3ccc(C(F)(F)F)cc32)CC1 | 5.01 µM (active)
Nc1c2c(nc3ccccc13)CCCC2O (centres undefined) | inactive
CCNC(=O)N1CCN(CCCC(c2ccc(F)cc2)c2ccc(F)cc2)CC1 | 1.12 µM (active)
CCN(CC)CC(=O)Nc1c(C)cccc1C | inactive
Cc1cc(C)c(/C=C2\C(=O)Nc3ccccc32)[nH]1 | inactive
C(=C\c1ccccc1)/CN1CCN(C(c2ccccc2)c2ccccc2)CC1 | 11.2 µM (active)
Cc1nc2c([nH]1)c(=O)n(C)c(=O)n2Cc1ccco1 | inactive
CN(C)CCN(Cc1cccs1)c1ccccn1 | inactive
COCCc1ccc(OCC(O)CNC(C)C)cc1 (centres undefined) | inactive
c1cc(CN2CCCCC2)cc(OCCCNc2nc3ccccc3s2)c1 | 11.2 µM (active)
